Test results published in PubChem BioAssay AID1986 (Sanford-Burnham Center for Chemical Genomics, 2009).
“And” between values parts separate entries of the source, which are not always exact repeats. Equal values may be shown once. The whole screen tested about 290,000 compounds, of which about 890 (0.31%) were called active. Cut-off read from the data, not from the text of the source: active = inhibition mostly above about 52% (no sharp cut-off); inactive = mostly below about 76%. Many of the other results were omitted from the sample, so actives are more common in it than they were. More than one record can exist for a structure, and the calls need not agree.

Assay: cell-free HIV fusion peptide-binding blockers – biochemical, uHTS, fluorescence dequenching, primary screen (AID 1986)
Conditions: 30 min, stronger effect = higher value
[1] = measured here: repeat confirmation average inhibition, at 18.6 µM

| Compound | inhibition (at 20 µM) | inhibition [1] [%] |
| --- | --- | --- |
| O=C(O)c1cc(-c2ccc(/C=C3/SC(=S)N(Cc4ccccc4)C3=O)o2)ccc1Cl | 58.1% (active) | – |
| CCCN1CCc2c(sc(NC(=S)NC(=O)c3ccccc3)c2C#N)C1 | 78.4% (active) | – |
| CC(C)C(=O)Nc1ccc([N+](=O)[O-])cc1Br | 1.2% (inactive) | – |
| CC(C)CC(C(=O)Nc1oc(-c2ccco2)c(-c2ccco2)c1C#N)N1C(=O)c2ccccc2C1=O (stereo not given) | -0.7% (inactive) | – |
| CC1C(=O)N2CCCc3cc(NS(C)(=O)=O)cc1c32 (stereo not given) | 2.3% (inactive) | – |
| CC1=NN(C(=O)c2ccccc2C)C(O)(c2ccc(Cl)cc2)C1 (stereo not given) | -2.2% (inactive) | – |
| Fc1ccc(CSc2ccc(-c3ccc4c(c3)OCO4)nn2)cc1 | -3.7% (inactive) | – |
| CCN(CC)c1ccc(/C=C(/C#N)C(=O)NCc2ccccc2)o1 | 128% (inactive) | – |
| CN(C)c1cncc(C(=O)O)c1 | -0.6% (inactive) | – |
| Cc1ccc(/C=C(\C#N)C(=O)NCC2CCCO2)o1 (stereo not given) | 0.2% (inactive) | – |
| Cc1ccc(CSc2nnc(SCC(=O)N/N=C/C=C/c3ccco3)s2)cc1 | 46.7% (inactive) | – |
| N#CC(C#N)=Cc1ccc(OCC(=O)N2CCOCC2)cc1 | 0.6% (inactive) | – |
| CCCn1c(=O)c2ccccc2n2c(SCN3C(=O)c4ccccc4C3=O)nnc12 | 0.3% (inactive) | – |
| N=C1/C(=C\c2coc3ccccc3c2=O)C(=O)N=C2SC=CN12 | 146% (inactive) | – |
| COc1ccc(CCNS(=O)(=O)c2cccc3nsnc23)cc1OC | 0.3% (inactive) | – |
| COc1ccc(N=C2NC(=O)/C(=C\c3ccco3)S2)cc1 | 42% (inactive) | – |
| COc1c(O)cc2oc(-c3ccc(O)c(O)c3)cc(=O)c2c1O | 20.2% (inactive) | – |
| Cc1ccc(C(=O)NN2C(=O)/C(=C/c3cn(C)c4ccccc34)SC2=S)cc1 | 86.9% (active) | 91.3 |
| C/C(CC(=O)Nc1ccc(Cl)c(C(F)(F)F)c1)=N\NC(=O)c1cc2ccccc2cc1O | 67.3% (active) | – |
| Cn1c(SCC(=O)Nc2ccc3c(c2)OCCO3)nnc1C1CC1 | 0.2% (inactive) | – |
| O=C(O)C1Nc2c(O)cc(Cl)c([N+](=O)[O-])c2C2C=CCC12 (stereo not given) | 66.8% (inactive) | 41 |
| COC(=O)c1ccc(COc2ccc(/C=C(\C#N)c3nc4ccccc4[nH]3)cc2OC)o1 | 4.4% (inactive) | – |
| CSCC(C)N1CCC(Oc2cccc(C(=O)NCc3ccccn3)c2)CC1 (stereo not given) | 17% (inactive) | – |

| Compound | inhibition (at 20 µM) | inhibition [1] [%] |
| --- | --- | --- |
| O=C(N/N=C/c1cccc([N+](=O)[O-])c1O)C(O)(c1ccccc1)c1ccccc1 | 11% (inactive) | – |
| CCCCCCCCCCCCCCCCn1cc[n+](C)c1 | 137% (inactive) and 70.3% (active) | – |
| O=C(/C=C/c1ccccc1)NCCSCc1ccccc1Cl | -2.6% (inactive) | – |
| CC1=C(C#N)c2nc(N)c(C#N)c(C)c2/C1=C\c1ccc(-c2ccccc2C(=O)O)o1 | 56.8% (active) | – |
| O=C(COc1ccc(F)cc1)N(Cc1cccs1)C1CCS(=O)(=O)C1 (stereo not given) | 3.2% (inactive) | – |
| CCCCCCCCCC[n+]1cccc(C(=O)N(CC)CC)c1 | 3% (inactive) | – |
| COc1ccc(OC)c(-c2oc3ccccc3c(=O)c2O)c1 | -0.8% (inactive) | – |
| O=C(Nc1ccc(F)cc1)c1oc2ccccc2c1NC(=O)C1CC1 | -0.2% (inactive) | – |
| COc1ccc(S(=O)(=O)N(CCCN2CCOCC2)Cc2cccc(OC)c2OC)cc1 | -0.2% (inactive) | – |
| Oc1c(Br)cc(/C=N/n2c(-c3ccccc3)n[nH]c2=S)c(Br)c1O | 63.4% (active) | – |
| Cc1cc(C)c2nc(-c3ccccn3)cc(C(=O)Nc3ccc(S(=O)(=O)Nc4onc(C)c4C)cc3)c2c1 | 70.5% (active) | – |
| O=C(CN1C(=O)NC2(CCCC2)C1=O)Nc1cccc(Cl)c1Cl | 0.8% (inactive) | – |
| CC1=C(C(=O)Nc2ccc(C(=O)NC(C)c3ccccc3)cc2)SCCO1 (stereo not given) | 2.3% (inactive) | – |
| Cc1ccc(S(=O)(=O)/N=C2/NC(=O)/C(=C/c3ccccn3)S2)cc1 | 13% (inactive) | – |
| Cc1ccc(C)c(N(C(=O)c2csnn2)C(C(=O)NC2CCCCC2)c2ccncc2)c1 (stereo not given) | -2.4% (inactive) | – |
| Cc1ccc(C(C(=O)NC2CCCCC2)N(Cc2ccco2)C(=O)Cn2cnc3ccccc32)cc1 (stereo not given) | -1.8% (inactive) | – |
| CCOc1cc(CN2CCCC(N3CCc4ccccc4C3)C2)ccc1O (stereo not given) | -0.5% (inactive) | – |
| CN(CC(=O)NC1CCCCC1)S(=O)(=O)c1ccc2c(c1)c(=O)n(C)c(=O)n2C | -0.8% (inactive) | – |
| Nc1c(-c2cccc(Cl)c2)cnn1-c1ccccc1 | -1.8% (inactive) | – |
| COc1ccc2c(CC(=O)Nc3ccc(N4CCOCC4)cc3)coc2c1 | -1.8% (inactive) | – |
| Cn1c(=O)c2cc(S(=O)(=O)NCCC(=O)NC3CCCCCCC3)ccc2n(C)c1=O | 70.9% (active) | – |
| O=C(O)c1ccccc1Nc1ccccc1C(=O)O | 4% (inactive) | – |
| COc1cc(CNCCc2ccc(S(N)(=O)=O)cc2)ccc1OCC(=O)NC(C)(C)C | -0.7% (inactive) | – |

| Compound | inhibition (at 20 µM) | inhibition [1] [%] |
| --- | --- | --- |
| O=C(Nc1cccc(-c2nc3cc(Cl)ccc3o2)c1)C1CCCO1 (stereo not given) | 1% (inactive) | – |
| CCOc1ccc2c(c1)c1nnc(SCC(=O)NC3CC3)nc1n2C | -0.7% (inactive) | – |
| CCN(CC)S(=O)(=O)c1ccc(O)c(C(=O)OCC(=O)Nc2ccc(OC(F)(F)F)cc2)c1 | -1.8% (inactive) | – |
| Cc1ccc2nc(N/C(=N/S(=O)(=O)c3ccc(F)cc3)c3ccccc3)sc2c1 | 8.2% (inactive) | – |
| N=c1c(S(=O)(=O)c2ccc(Cl)cc2)cc2c(=O)n3ccccc3nc2n1CCc1ccccc1 | 84.1% (active) | 74.9 |
| CCCN1C(=O)/C(=C/c2c(NCCCOC(C)C)nc3c(C)cccn3c2=O)SC1=S | 1.8% (inactive) | – |
| CCCCC(=O)Nc1nn(C)c2nc3c(C)cccc3cc12 | 0.6% (inactive) | – |
| COc1cc(C(C)=O)ccc1COc1ccc(C(=O)O)cc1OC | 2.1% (inactive) | – |
| Nc1ccc2c3c(cccc13)C(=O)N(c1ccccc1)C2=O | 142% (inactive) | – |
| CC(=O)c1ccc(N(C)C)c2c(N(C)C)cccc12 | -0.7% (inactive) | – |
| O=C(Cn1cnc2c(nnn2Cc2ccc(F)cc2)c1=O)Nc1cccc(F)c1 | 3.6% (inactive) | – |
| Cc1ccc(S(=O)(=O)NC(=O)c2ccc(-c3ccc(-c4ccccc4)cc3)o2)c(C)c1 | 52.6% (active) | – |
| Cc1cc(NC(=O)CCCC(=O)N(CC(=O)NC2CCCCC2)c2ccccc2)no1 | -0.7% (inactive) | – |
| COc1ccc(C(=O)c2cc3cccc(OC)c3o2)cc1 | -1% (inactive) | – |
| COc1ccc(-n2ncc(C(=O)NC3CC3)c2C2CCN(C(=O)OC(C)(C)C)CC2)cc1 | 1.2% (inactive) | – |
| COc1cc(/C=N/N=C2/NC(=O)C(CC(=O)O)S2)ccc1OCc1cccc(Cl)c1 (stereo not given) | 47.1% (inactive) | – |
| CCN(CC)c1nc2n(c(=O)n1)CCN2CC | 2.4% (inactive) | – |
| Nc1c(C(=O)Nc2ccccc2)sc2nc3c(c(-c4ccco4)c12)CCC3 | -1.5% (inactive) | – |
| CSc1ccccc1C(=O)NCC(c1ccco1)N(C)C (stereo not given) | -2.2% (inactive) | – |
| Cc1ccc(/C(O)=C2/C(=O)C(=O)N(CC(=O)O)C2c2ccc([N+](=O)[O-])cc2)cc1 (stereo not given) | 3.5% (inactive) | – |
| COc1cc2[nH]c(=O)n(CCCCCC(=O)NCCc3c[nH]c4ccccc34)c(=O)c2cc1OC | 2.6% (inactive) | – |
| COc1ccc(Nc2ccccc2C(=O)O)cc1 | 3.4% (inactive) | – |
| CC(=O)c1cccc(NC(=O)CSc2ccc(-c3ccc4c(c3)OCO4)nn2)c1 | 0.3% (inactive) | – |

| Compound | inhibition (at 20 µM) | inhibition [1] [%] |
| --- | --- | --- |
| CC(C)NCc1cc(Br)ccc1OCc1ccccc1 | 0.8% (inactive) | – |
| CCOC(=O)c1c(-c2ccccc2)csc1NC(=O)/C(C#N)=C/c1ccc(O)c(OC)c1 | 78.2% (active) | 53.4 |
| Cc1nonc1OCCNC(=O)C12CC3CC(CC(C3)C1)C2 | 0.6% (inactive) | – |
| COc1cc(/C=C2/C(=N)N3N=C(CC(=O)N4CCOCC4)SC3=NC2=O)ccc1OC(C)c1ccccc1 (stereo not given) | 36% (inactive) | – |
| CN(Cc1nccn1C)C(=O)CC1C(=O)NCCN1Cc1ccc(F)cc1Cl (stereo not given) | -0.5% (inactive) | – |
| O=C(O)CN1C(=O)/C(=C\c2cc([N+](=O)[O-])ccc2OCc2ccccc2Cl)SC1=S | 68.9% (active) | – |
| CCOc1ccc(/C=c2\sc3nc(-c4ccco4)nn3c2=O)cc1OCC | 21.5% (inactive) | – |
| CSc1nc(-c2ccc(C)cc2)[nH]c1S(=O)(=O)c1ccccc1 | -0.2% (inactive) | – |
| COc1ccc(NC(=S)N(Cc2cccnc2)Cc2ccco2)cc1 | -0.6% (inactive) | – |
| COc1ccc2c(n1)Sc1nc3ccccc3nc1N2 | 82.7% (active) | – |
| CCOC(=O)C1Nc2ccc(Br)cc2C2C=CCC12 (stereo not given) | 34.6% (inactive) | – |
| Cn1cc(CN2CCN(CC(C)(C)C)C(CCO)C2)c2ccccc21 (stereo not given) | 2.5% (inactive) | – |
| Cc1onc(-c2ccccc2Cl)c1C(=O)Nc1ccc(Br)cc1 | -0.2% (inactive) | – |
| COc1ccc(NC(=O)c2ccccc2NS(=O)(=O)c2ccc(C)cc2)c([N+](=O)[O-])c1 | 1.8% (inactive) | – |
| COC(=O)c1ccc(COc2ccccc2/C=N/Nc2cccc(C(=O)O)c2)cc1 | 37% (inactive) | – |
| O=C(O)c1cc(N2CCOCC2)nc2ccccc12 | 0.2% (inactive) | – |
| COC(=O)c1cccc(Cn2nnc3ccccc3c2=O)c1 | 0.9% (inactive) | – |
| Cc1ccc(C(=O)CC(C(=O)O)n2cncn2)cc1 (stereo not given) | 1.7% (inactive) | – |
| CSc1nc2ccccc2n1CC(=O)Nc1ccc(C)c(C)c1 | 0.9% (inactive) | – |
| COc1cc([N+](=O)[O-])ccc1NC(=O)N1CCCCCC1 | -0.4% (inactive) | – |
| COc1cc(/C=C(\C#N)c2nc3ccccc3[nH]2)ccc1OC(=O)c1ccco1 | 61.1% (active) | – |
| CN(C)/C=C/C(=O)c1ccc(S(=O)(=O)c2ccccc2)cc1 | 2.7% (inactive) | – |
